Laboratory results taken from PubChem BioAssay (NCATS).
Several values for one entry are separate records, joined by “and”; a condition that tells them apart may be missing. Equal values may be shown once. Results filed as inconclusive are left out. Entries that show only a call come without a potency. Some structures have more than one record in an assay (separate samples or runs), and their calls can disagree. Activity calls are given as the source filed them. Calls follow the shape of the dose curve; as a rule, active = well fitted inhibition curve with a large enough effect; inconclusive = small, poorly fitted or top-dose-only effect; inactive = flat fitted curve, though single readings scatter.

Legend:
NIH3T3 [1] = experiment: Cytotoxic Profiling of Annotated Libraries Using Quantitative High-Throughput Screening (AID 1296008); conditions: Five cell lines viability, CellTiter-Glo ATP luminescence, 48-72 h; max response: stronger effect = lower value
Method in brief: (§1)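 Compounds were pin-transferred onto cells and incubated 48 or 72 hr at 37 degree Celsius, 95% humidity. CellTiter-Glo was added, plates sat 10 min at room temperature, then ATP-coupled luminescence was imaged as the viability read-out.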

MCC-26 = experiment: qHTS assay to identify novel small-molecules to repurpose for Merkel cell carcinoma treatment (AID 1296009); conditions: MCC and control cell lines, CellTiter-Glo viability, 72 h; series mostly up to 46 µM
Method in brief: (§2)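 qHTS format: cells treated with library compounds in DMSO across 8 (NPC) or 11 (MIPE) concentrations. Readout after 72 hr at 37 degree celsius was CellTiter-Glo luminescence.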

MKL-2 = experiment: as above; conditions: MCC and control cell lines, CellTiter-Glo viability, 72 h; series mostly up to 46 µM
Method in brief: as §2

KB-3-1 = experiment: Cytotoxic Profiling of Annotated Libraries Using Quantitative High-Throughput Screening (AID 1296008); conditions: Five cell lines viability, CellTiter-Glo ATP luminescence, 48-72 h; max response: stronger effect = lower value
Method in brief: as §1

HEK293T = experiment: qHTS assay to identify novel small-molecules to repurpose for Merkel cell carcinoma treatment (AID 1296009); conditions: MCC and control cell lines, CellTiter-Glo viability, 72 h; at 44.8 µM (top of the series)
Method in brief: as §2

MCC-13 = experiment: as above; conditions: MCC and control cell lines, CellTiter-Glo viability, 72 h; series mostly up to 46 µM
Method in brief: as §2

MKL-1 = experiment: as above; conditions: MCC and control cell lines, CellTiter-Glo viability, 72 h; series mostly up to 46 µM
Method in brief: as §2

NIH3T3 [2] = experiment: as above; conditions: MCC and control cell lines, CellTiter-Glo viability, 72 h; at 44.8 µM (top of the series) unless noted
Method in brief: as §2

HACAT = experiment: as above; conditions: MCC and control cell lines, CellTiter-Glo viability, 72 h; at 44.8 µM (top of the series) unless noted
Method in brief: as §2
Also: nearly all actives have a fitted effect of over 60% in size.
Potency is read from the fitted curve at half-maximal effect.

CN(C)c1ccc(Nc2nc(N)n(C(=O)c3c(F)cccc3F)n2)cc1
Potency (NIH3T3 [1]): 10.5 µM (active) | Potency (MCC-26): inactive | Potency (MKL-2): inactive

Cc1[nH]c(=O)c(C#N)cc1-c1ccncc1
max response (KB-3-1): 6.66% (inactive) and -5.96% (inactive) and -18.3% (inactive) | max response (NIH3T3 [1]): 0.936% (inactive) | outcome (NIH3T3 [1]): inactive | outcome (HEK293T): inactive | Potency (MCC-13): inactive | Potency (MCC-26): inactive | Potency (MKL-1): inactive | Potency (MKL-2): inactive | outcome (NIH3T3 [2]): inactive

CCCCNc1cc(C(=O)O)cc(S(N)(=O)=O)c1Oc1ccccc1
max response (KB-3-1): -8.24% (inactive) and 0.128% (inactive) | max response (NIH3T3 [1]): 1.18% (inactive) | outcome (NIH3T3 [1]): inactive | outcome (HACAT): inactive | outcome (HEK293T): inactive | Potency (MCC-13): inactive | Potency (MCC-26): inactive | Potency (MKL-1): inactive | Potency (MKL-2): inactive | outcome (NIH3T3 [2]): inactive

Nc1nc2[nH]cc(CCc3ccc(C(=O)N[C@@H](CCC(=O)O)C(=O)O)cc3)c2c(=O)[nH]1
max response (KB-3-1): -20.9% (inactive) and 0.617% (inactive) | Potency (NIH3T3 [1]): 1.18 µM (active) | Potency (MCC-13): inactive | Potency (MKL-1): inactive | Potency (MKL-2): inactive

COc1cc(F)c(F)c(Nc2ccc(I)cc2F)c1NS(=O)(=O)C1(C[C@H](O)CO)CC1
outcome (KB-3-1): inactive | max response (NIH3T3 [1]): -9.12% (inactive) | Potency (MCC-13): inactive | Potency (MCC-26): inactive | Potency (MKL-1): inactive | Potency (MKL-2): inactive

C[C@@H]1CN(Cc2ccc(F)cc2)[C@@H](C)CN1C(=O)c1cc2c(C(=O)C(=O)N(C)C)cn(C)c2cc1Cl
max response (KB-3-1): 6.97% (inactive) and -3.16% (inactive) | max response (NIH3T3 [1]): 1.1% (inactive) | outcome (NIH3T3 [1]): inactive | outcome (HACAT): inactive | Potency (MCC-13): inactive | Potency (MCC-26): inactive | Potency (MKL-1): inactive | Potency (MKL-2): inactive | outcome (NIH3T3 [2]): inactive

O=c1n(CCCN2CCN(c3cccc(Cl)c3)CC2)nc2ccccn12
max response (KB-3-1): -0.946% (inactive) and 1.57% (inactive) | max response (NIH3T3 [1]): 3.22% (inactive) and 3% (inactive) | outcome (HACAT): inactive | Potency (MCC-13): inactive | Potency (MCC-26): inactive | Potency (MKL-1): inactive | Potency (MKL-2): inactive

Nc1nccc(-c2ccc3noc(-c4ccc(Cl)cc4)c3c2)n1
max response (KB-3-1): 5.59% (inactive) | max response (NIH3T3 [1]): -8.8% (inactive) | Potency (MCC-13): inactive | Potency (MCC-26): inactive | Potency (MKL-1): inactive | Potency (MKL-2): inactive

Oc1cccc(-c2nc(N3CCOCC3)c3oc4ncccc4c3n2)c1
Potency (NIH3T3 [1]): 0.762 µM (active)

NC(=O)c1ccc(-c2nc(-c3ccc4c(c3)OCCO4)c(-c3ccccn3)[nH]2)cc1
max response (NIH3T3 [1]): -6.71% (inactive) | Potency (MCC-13): inactive | Potency (MCC-26): inactive | Potency (MKL-1): inactive

COc1ccc(C2=N[C@H](c3ccc(Cl)cc3)[C@H](c3ccc(Cl)cc3)N2C(=O)N2CCNC(=O)C2)c(OC(C)C)c1
Potency (MCC-13): inactive | Potency (MCC-26): inactive | Potency (MKL-1): 9.35 µM (active)

COc1ccc(-c2ccc3c(N4CCOCC4)nc(N4C[C@@H](C)O[C@@H](C)C4)nc3n2)cc1CO
Potency (KB-3-1): 1.66 µM (active) | Potency (NIH3T3 [1]): 3.72 µM (active) | Potency (MKL-1): inactive

N=c1nc(N2CCCCC2)cc(N)n1O
max response (NIH3T3 [1]): 3.13% (inactive) | outcome (NIH3T3 [1]): inactive | outcome (HACAT): inactive | outcome (HEK293T): inactive | Potency (MCC-13): inactive | Potency (MCC-26): inactive | Potency (MKL-1): inactive | Potency (MKL-2): inactive | outcome (NIH3T3 [2]): inactive

C#Cc1cccc(Nc2ncnc3cc(OCCOC)c(OCCOC)cc23)c1
max response (KB-3-1): -10.3% (inactive) and -1.91% (inactive) | Potency (MCC-13): inactive | Potency (MCC-26): inactive | Potency (MKL-1): inactive | Potency (MKL-2): inactive

CC(=O)Oc1ccccc1C(=O)O
max response (KB-3-1): -12% (inactive) and 2.14% (inactive) | max response (NIH3T3 [1]): 0.988% (inactive) and 3.48% (inactive) | outcome (HACAT): inactive | outcome (HEK293T): inactive | Potency (MCC-13): inactive | Potency (MCC-26): inactive | Potency (MKL-1): inactive | Potency (MKL-2): inactive

CC(C)(N)C(=O)N[C@H](COCc1ccccc1)C(=O)N1CCC2(CC1)CN(S(C)(=O)=O)c1ccccc12
max response (KB-3-1): -17.9% (inactive) and 1.97% (inactive) | max response (NIH3T3 [1]): -13.8% (inactive) | Potency (MCC-13): inactive | Potency (MCC-26): inactive | Potency (MKL-1): inactive | Potency (MKL-2): inactive

CCn1cc(C(=O)O)c(=O)c2cc(F)c(N3CCNC(C)C3)c(F)c21 (stereo not given)
outcome (HACAT): inactive | Potency (MCC-13): inactive | Potency (MCC-26): inactive | Potency (MKL-1): inactive | Potency (MKL-2): inactive | outcome (NIH3T3 [2]): inactive

CC(c1cc2ccccc2s1)N(O)C(N)=O (stereo not given)
max response (KB-3-1): 0.162% (inactive) and -9.2% (inactive) | max response (NIH3T3 [1]): 3.52% (inactive) | outcome (NIH3T3 [1]): inactive | outcome (HEK293T): inactive | Potency (MCC-13): inactive | Potency (MCC-26): inactive | Potency (MKL-1): inactive | Potency (MKL-2): inactive | outcome (NIH3T3 [2]): inactive

CC(C)C[C@H](NC(=O)[C@@H](O)[C@H](N)Cc1ccccc1)C(=O)O
Potency (MCC-13): inactive | Potency (MCC-26): inactive | Potency (MKL-1): inactive

Cc1ccc(-n2nc(C(C)(C)C)cc2NC(=O)Nc2ccc(OCCN3CCOCC3)c3ccccc23)cc1
outcome (KB-3-1): inactive | max response (NIH3T3 [1]): -5.48% (inactive) | outcome (HACAT): inactive | Potency (MCC-13): inactive | Potency (MCC-26): inactive | Potency (MKL-1): inactive and 23.7 µM (active) | Potency (MKL-2): 18.8 µM (active)

CN(C(=O)c1ccc(F)cc1C(F)(F)F)C1CCN(c2nnc(-c3ccnn3C)c3ccccc23)CC1
max response (KB-3-1): -19.8% (inactive) | max response (NIH3T3 [1]): -30.1% (inactive) and 3.56% (inactive) | outcome (HACAT): inactive | Potency (MCC-13): inactive | Potency (MCC-26): inactive | Potency (MKL-1): inactive | Potency (MKL-2): inactive

COCC(=O)NCC=Cc1ccc2ncnc(Nc3ccc(Oc4ccc(C)nc4)c(C)c3)c2c1
max response (NIH3T3 [1]): -10.3% (inactive) | Potency (MCC-26): inactive | Potency (MKL-1): inactive

C[C@]12CCC(=O)C=C1CC[C@@H]1[C@@H]2[C@@H](O)C[C@@]2(C)[C@H]1CC[C@]2(O)C(=O)CO
max response (NIH3T3 [1]): 1.04% (inactive) | Potency (MCC-13): inactive | Potency (MCC-26): inactive | Potency (MKL-1): inactive | Potency (MKL-2): inactive

CC1(C)SCCN(S(=O)(=O)c2ccc(OCC#CCO)cc2)[C@@H]1C(=O)NO
outcome (KB-3-1): inactive | max response (NIH3T3 [1]): -11.8% (inactive) | Potency (MCC-13): inactive | Potency (MCC-26): inactive | Potency (MKL-2): inactive

Cc1csc(NC(=O)c2sc3nc4c(c(C(F)(F)F)c3c2N)CCC4)n1
max response (KB-3-1): 1.14% (inactive) and -9.3% (inactive) | max response (NIH3T3 [1]): -3.35% (inactive) and -3.51% (inactive) | outcome (HACAT): inactive | Potency (MCC-13): inactive | Potency (MCC-26): inactive | Potency (MKL-1): inactive | Potency (MKL-2): inactive

Cc1cc2c(C(C)C)c(O)c(O)c(C=O)c2c(O)c1-c1c(C)cc2c(C(C)C)c(O)c(O)c(C=O)c2c1O
Potency (KB-3-1): 9.35 µM (active) | Potency (MCC-13): inactive | Potency (MCC-26): inactive | Potency (MKL-1): 13.3 µM (active)
